Test systems include NCI-H23 lung; NCI-H226 lung; NCI-H322M lung; HOP-62 NSCLC; NCI-H460 lung; HOP-92 NSCLC; NCI-H522 lung; A549/ATCC NSCLC; 786-0 renal; COLO 205 colon; DU-145 prostate; K-562 leukemia; MALME-3M melanoma; MDA-MB-231 breast; RXF 393 renal; SF-268 CNS; SF-295 CNS; SF-539 CNS; UACC-257 melanoma; M14 melanoma.
Assay in all cases: NCI-60 one-dose screen, 48 h (100 = growth as untreated, 0 = no growth, -100 = all killed)
What all share (settings): 10 µM unless noted

For seven molecules, growth results are on record in PubChem BioAssay (NCI).

About 83,000 compounds went through this panel and 20% of them were active in at least one assay; those are over-represented in the sample as a whole.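 Values shown are percent growth following 48 h exposure of cells in 96-well plates to a single concentration of compound; below 10 was considered active.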 Unmarked numbers belong to inactive results. Activity calls are given as the source filed them.

`CC(=O)c1c(C)[nH]c(-c2nc3ccc(N4CCN(C)CC4)cc3[nH]2)c1-c1ccc(OCC2CCOCC2)cc1`: the growth is 36.6% with NCI-H23 lung; 44.4% with NCI-H226 lung; 41.1% in the experiment with NCI-H322M lung; 24.7% in the experiment on HOP-62 NSCLC; 49.6% with NCI-H460 lung; 37% with HOP-92 NSCLC. The growth is 37.6% in the experiment with NCI-H522 lung; 33.2% with A549/ATCC NSCLC; 35.6% with 786-0 renal; 3.57% (active) in the experiment on COLO 205 colon; 63.4% with DU-145 prostate; 22.4% with K-562 leukemia. In addition, the growth with MALME-3M melanoma was 20.7%; in the experiment on MDA-MB-231 breast, 37.4%; in the experiment on RXF 393 renal, 31.1%; with SF-268 CNS, 54.3%; in the experiment on SF-295 CNS, 43.3%; in the experiment with SF-539 CNS it was 40.2%. The growth is 30.8% with UACC-257 melanoma and 34.5% with M14 melanoma.

With `C=C1C(=O)O[C@H]2[C@H]1CC/C(COC(=O)N[C@H](Cc1c[nH]c3ccccc13)C(=O)OC)=C\CC[C@@]1(C)O[C@@H]21`, the growth in the experiment with NCI-H23 lung was 68.8%; in the experiment on NCI-H226 lung it was 85.6%; in the experiment on NCI-H322M lung it was 86.3%; with HOP-62 NSCLC it was 64.6%; in the experiment with NCI-H460 lung it was 64%; with HOP-92 NSCLC, 3.25% (active). The growth in the experiment on NCI-H522 lung was -71.4% (active); with A549/ATCC NSCLC, 82.4%; with 786-0 renal, -56.3% (active); with COLO 205 colon it was -36.2% (active); with DU-145 prostate, 40.9%; in the experiment with K-562 leukemia, 7.14% (active). For the same molecule, the growth was 4.76% (active) with MALME-3M melanoma; 26.8% in the experiment with MDA-MB-231 breast; -25.5% (active) with RXF 393 renal; 72.6% with SF-268 CNS; 91.9% in the experiment on SF-295 CNS; 11.6% with SF-539 CNS. Besides, the figures for the growth in the experiment with UACC-257 melanoma and in the experiment on M14 melanoma were 63.7% and 44.1%, respectively.

Turning to `CC/C=C\C[C@H]1CC=C2C(=O)C=C[C@@H]2CC=CCCCC(=O)O[C@@H](CCCCC)CC=C2C(=O)C=C[C@@H]2CC=CCCCC(=O)O[C@@H](CCCCC)CC=C2C(=O)C=C[C@@H]2CC=CCCCC(=O)O[C@@H](CCCCC)CC=C2C(=O)C=C[C@@H]2CC=CCCCC(=O)O1`, the growth with NCI-H23 lung was 4.69% [7.9 µM] (active); in the experiment on NCI-H226 lung it was 74.6% [7.9 µM]; with NCI-H322M lung, 85.7% [7.9 µM]; in the experiment with HOP-62 NSCLC, 8.97% [7.9 µM] (active); in the experiment with NCI-H460 lung it was 30.4% [7.9 µM]; in the experiment with HOP-92 NSCLC it was 7.82% [7.9 µM] (active). Also, the growth with NCI-H522 lung is -16.2% [7.9 µM] (active); in the experiment with A549/ATCC NSCLC, 39% [7.9 µM]; with 786-0 renal, 23% [7.9 µM]; with COLO 205 colon, -26.7% [7.9 µM] (active); in the experiment with DU-145 prostate it was 20.4% [7.9 µM]; in the experiment with K-562 leukemia, 7.46% [7.9 µM] (active). The growth in the experiment on MALME-3M melanoma is 26.2% [7.9 µM]; in the experiment with MDA-MB-231 breast, -11.1% [7.9 µM] (active); with RXF 393 renal it was -4.76% [7.9 µM] (active); with SF-268 CNS, 12.5% [7.9 µM]; with SF-295 CNS, 53.7% [7.9 µM]; in the experiment with SF-539 CNS it was 1.99% [7.9 µM] (active). In addition, the growth is 54.4% [7.9 µM] with UACC-257 melanoma and -3.08% [7.9 µM] (active) in the experiment with M14 melanoma.

On to `CCN1CCN(C(=O)[C@@]2(C)CC[C@]3(C)CC[C@]4(C)C(=CC(=O)[C@@H]5[C@@]6(C)CC[C@H](OC7C[C@@H](O)[C@@H](O)C(C)O7)C(C)(C)[C@@H]6CC[C@]54C)[C@@H]3C2)CC1` (stereo not given in full), for which the growth in the experiment with NCI-H23 lung is 45.2%; with NCI-H226 lung it was 26.3%; in the experiment on NCI-H322M lung, 37%; in the experiment on HOP-62 NSCLC it was 26.9%; in the experiment with NCI-H460 lung it was -79.5% (active); in the experiment with HOP-92 NSCLC, 0.911% (active). In addition, the growth in the experiment with NCI-H522 lung is 38.6%; with A549/ATCC NSCLC, 12.5%; in the experiment on 786-0 renal, -60.5% (active); in the experiment with COLO 205 colon it was 106%; in the experiment on DU-145 prostate it was 2.94% (active); in the experiment with K-562 leukemia it was 8.78% (active). The growth is 2.56% (active) in the experiment with MALME-3M melanoma; 6.15% (active) in the experiment on MDA-MB-231 breast; 60.4% in the experiment on RXF 393 renal; 24.2% with SF-268 CNS; -78% (active) in the experiment on SF-295 CNS; -59.2% (active) with SF-539 CNS. Besides, the values for the growth in the experiment on UACC-257 melanoma and with M14 melanoma were 14.8% and -55.2% (active), respectively.

`CCCCC[C@H]1C/C=C2/C(=O)C=C[C@@H]2C/C=C\CCCC(=O)O[C@@H](CCCCC)C/C=C2/C(=O)C=C[C@@H]2C/C=C\CCCC(=O)O1`: the growth in the experiment on NCI-H23 lung was -72.7% (active); in the experiment on NCI-H226 lung, -61.2% (active); with NCI-H322M lung, -85.7% (active); in the experiment with HOP-62 NSCLC it was -74.4% (active); in the experiment with NCI-H460 lung, -54.7% (active); in the experiment with HOP-92 NSCLC, -68.8% (active). The growth is -81.7% (active) in the experiment on NCI-H522 lung; -43.5% (active) in the experiment on A549/ATCC NSCLC; -86.8% (active) in the experiment with 786-0 renal; -81.7% (active) in the experiment with COLO 205 colon; -93.1% (active) in the experiment on DU-145 prostate; -45.3% (active) with K-562 leukemia. For the same molecule, the growth is -78.4% (active) in the experiment with MALME-3M melanoma; -50.1% (active) in the experiment on MDA-MB-231 breast; -92.4% (active) in the experiment with RXF 393 renal; -78.7% (active) with SF-268 CNS; -45% (active) in the experiment on SF-295 CNS; -89.5% (active) in the experiment with SF-539 CNS. The growth was -61.7% (active) with UACC-257 melanoma and -82.8% (active) in the experiment with M14 melanoma.

With `C=C(C)[C@@H]1CC[C@]2(C(=O)NNC(=O)c3cccnc3)CC[C@]3(C)[C@H](CC[C@@H]4[C@@]5(C)CCCNC(C)(C)[C@@H]5CC[C@]43C)[C@@H]12`, the growth in the experiment with NCI-H23 lung is 84.4%; in the experiment on NCI-H226 lung, 83.2%; with NCI-H322M lung, 101%; in the experiment on HOP-62 NSCLC, 84.9%; with NCI-H460 lung it was 95.9%; in the experiment with HOP-92 NSCLC, 50.5%. In addition, the growth is 99.4% with NCI-H522 lung; 71.6% in the experiment with A549/ATCC NSCLC; 94.8% with 786-0 renal; 20.6% with COLO 205 colon; 91.3% in the experiment with DU-145 prostate; 1.18% (active) with K-562 leukemia. Moreover, the growth with MALME-3M melanoma was 66.6%; in the experiment on MDA-MB-231 breast, 87%; with RXF 393 renal it was 79.7%; with SF-268 CNS it was 87%; in the experiment with SF-295 CNS it was 90.3%; with SF-539 CNS it was 81.3%. For the same molecule, the growth was 61.9% in the experiment on UACC-257 melanoma and 63.8% with M14 melanoma.

In the case of `Cc1cc(N(CCNc2ccnc3cc(Cl)ccc23)Cc2ccco2)nc(Cl)n1`, the growth with NCI-H23 lung was 14.2%; with NCI-H226 lung it was -62.3% (active); in the experiment on NCI-H322M lung, 12.6%; in the experiment on HOP-62 NSCLC, -48.2% (active); in the experiment with NCI-H460 lung it was -59.8% (active); in the experiment with HOP-92 NSCLC it was -76.9% (active). Moreover, the growth is -8.16% (active) with NCI-H522 lung; -55.8% (active) in the experiment on A549/ATCC NSCLC; -92.8% (active) in the experiment on 786-0 renal; -53.5% (active) in the experiment on COLO 205 colon; 19.6% with DU-145 prostate; -54.5% (active) with K-562 leukemia. Moreover, the growth is -64.6% (active) in the experiment with MALME-3M melanoma; -75.4% (active) in the experiment with MDA-MB-231 breast; -79.8% (active) in the experiment with RXF 393 renal; 30.9% with SF-268 CNS; -75% (active) in the experiment on SF-295 CNS; -80.8% (active) in the experiment with SF-539 CNS. In addition, the growth in the experiment on UACC-257 melanoma is -29.2% (active); in the experiment with M14 melanoma, -64.9% (active).
